Assay outcomes deposited in PubChem BioAssay by National Center for Advancing Translational Sciences (NCATS).
Rows were chosen to be rich in hits. Some 2.7% of all compounds tested hit in one or more screens of this group.
TrxR1 substrate = substrates of rat thioredoxin reductase 1; O89049; purified TrxR1 substrate turnover, NADPH consumption readout; Potency, µM (highest dose often 114 µM); 390,000 compounds, 0.01% hits; AID 588456; also: nearly all actives have a fitted effect of over 50% in size
Target sequence (O89049 whole entry, looked up): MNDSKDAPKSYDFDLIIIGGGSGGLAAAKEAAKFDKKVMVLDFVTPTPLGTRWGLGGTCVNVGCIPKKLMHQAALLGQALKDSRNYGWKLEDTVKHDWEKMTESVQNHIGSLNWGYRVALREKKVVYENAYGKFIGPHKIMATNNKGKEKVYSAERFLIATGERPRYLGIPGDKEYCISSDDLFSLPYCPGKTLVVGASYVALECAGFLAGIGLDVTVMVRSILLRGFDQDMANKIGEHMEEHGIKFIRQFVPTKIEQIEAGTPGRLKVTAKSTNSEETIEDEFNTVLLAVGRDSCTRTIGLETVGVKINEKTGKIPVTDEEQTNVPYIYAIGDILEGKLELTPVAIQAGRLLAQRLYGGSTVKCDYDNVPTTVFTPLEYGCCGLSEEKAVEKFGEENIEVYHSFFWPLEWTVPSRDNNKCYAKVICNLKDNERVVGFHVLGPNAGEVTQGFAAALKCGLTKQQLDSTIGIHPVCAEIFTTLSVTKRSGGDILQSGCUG
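Rat TrxR1, dispensed at 90 nM, was prereduced with 400 uM NADPH (final) for 5 min at ~22 deg C, then incubated with compound 15 min before 400 uM selenite. A first-read NADPH fluorescence drop versus no-compound background flagged substrates.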
TrxR1 inh = rat TrxR1 inhibition | O89049 | recombinant rTrxR1, NADPH fluorescence consumption, selenite substrate | Potency, µM (doses to about 114 µM), actives largely listed as inhibitors | 390,000 compounds, 1% hits | AID 588453; also: nearly all actives have a fitted effect of over 65% in size
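Rat TrxR1 (90 nM in the dispensed reagent) was pre-reduced with 400 uM NADPH for 5 min at room temperature, then incubated with compound for 15 min. After 400 uM selenite was added, NADPH fluorescence (Ex 340/Em 450 nm) was followed for 8 min.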
GLP-1R inv ag = GLP-1 receptor (human) inverse agonism; P43220; HEK293 GLP-1R CRE-luciferase, luminescence, 24 h; GLP-1R form is constitutively active; Potency, µM (titrated, usually from 38.3 µM), usual class: inhibitors; 410,000 compounds, 1.6% hits; AID 624417; also: nearly all actives have a fitted effect of over 55% in size
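Seeding at 200 cells/uL, 12 h culture, 24 hr compound treatment, then luciferase reagent and a luminescence read; cells are HEK293 stably expressing a constitutively active GLP-1R plus cAMP-responsive luciferase.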
IDH1 R132H inh = blocks human mutant IDH1 R132H enzyme; O75874; IDH1-R132H enzyme, NADPH consumption, diaphorase/resazurin fluorescence; Potency, µM (series often up to 76.6 µM), actives largely listed as inhibitors; 390,000 compounds, 0.093% hits; also: nearly all actives have a fitted effect of over 65% in size
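IDH1-R132H (0.5 ug/mL) preincubated 30 min with compound, then NADPH (0.016 mM) and alpha-KG (2 mM) added; 80 min at RT, pH 7.5. Remaining NADPH coupled via diaphorase/resazurin to fluorescence (540/590 nm); concentration-response curves normalized to no-enzyme control.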
GLP1R cytotox = cytotoxic in the GLP-1 receptor inverse agonist counter-screen; Potency, µM (series often up to 38.3 µM), hits mostly inhibitors; 410,000 compounds, 0.13% hits; HEK293 cAMP-luciferase reporter cells, luminescence, 24 h;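 also: loss of luciferase light is scored as toxicity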
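1536-well qHTS counterscreen of the MLSMR; 200 cells/uL, 12 h pre-incubation, 23 nL cpd, 24 h at 37 deg C 5% CO2, luciferase detection reagent, 12 min RT, luminescence. Inhibition = undesired.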
GLP-1R agonist = agonists of human GLP-1 receptor; P43220; HEK293 GLP-1R CRE-luciferase, luminescence, 4-6 h; cells express a hypersensitive GLP-1R form; Potency, µM (series often up to 45.6 µM), most hits filed as activators; 380,000 compounds, 0.007% hits
Large screens that a line does not name were inactive. Calls follow the shape of the dose curve; as a rule, active = well fitted curve in the direction sought with a large enough effect; inconclusive = small, poorly fitted or top-dose-only effect, or another doubt; inactive = no such curve, though single readings can be large; an effect the other way counts as inactive or inconclusive.

CC(NC(=O)CN(C)CC(=O)Nc1ccc(Cl)c(C(F)(F)F)c1)c1ccccc1 (configuration not stated)	GLP-1R inv ag 10µM
CCOc1ccc(NC(=O)CC2CC(C)(C)OC2=O)cc1 (configuration not stated)	none
CSCCC(NS(=O)(=O)c1cccc(C(F)(F)F)c1)C(=O)Nc1ccccc1N1CCCC1 (configuration not stated)	GLP-1R inv ag 10µM
C=CCC(Nc1ccccc1)C12C=CC(O1)C(C(=O)OC)=C2C(=O)OC (configuration not stated)	TrxR1 inh 7.94µM, GLP-1R inv ag inconclusive, GLP1R cytotox inconclusive
Cc1ccc2[nH]cc(C(c3ccccc3)c3ccc(Cl)s3)c2c1 (configuration not stated)	GLP-1R inv ag 10µM (no result: GLP-1R agonist)
CC(C)(C)n1ncc2c(=O)n(Cc3ccc(F)c(C(F)(F)F)c3)cnc21	none (no result: GLP-1R inv ag, IDH1 R132H inh, GLP1R cytotox, GLP-1R agonist)
O=C(NC(=S)Nc1cccc(S(=O)(=O)NC2=NCCC2)c1)c1cc(-c2ccco2)nc2ccccc12	TrxR1 inh 25µM, GLP-1R inv ag inconclusive, GLP1R cytotox inconclusive
CCC(C)(C)c1ccc(Oc2ccc(N)cc2)cc1	GLP-1R inv ag 2.82µM
Fc1ccc(Nc2nc(SCc3cccc(Cl)c3)nc3ccccc23)cc1	GLP-1R inv ag 11.2µM (no result: GLP-1R agonist)
Cc1ccc(S(=O)(=O)N2CCOC2C(Cl)(Cl)Cl)cc1 (configuration not stated)	GLP-1R inv ag 10µM
O=C(C#Cc1ccccc1)c1cccc([N+](=O)[O-])c1	TrxR1 inh 0.1µM, GLP-1R inv ag inconclusive, GLP1R cytotox inconclusive
O=C(CSc1nc2ccccc2o1)Nc1nc2c(s1)CCCC2	GLP-1R inv ag 2.5µM
CN(C)c1ccc(C(CNC(=O)c2ccccc2F)N2CCc3ccccc32)cc1 (configuration not stated)	TrxR1 inh inconclusive (no result: GLP-1R agonist)
Brc1ccc2c(c1)-c1ccccc1C1=NCCN12	GLP-1R inv ag inconclusive, GLP1R cytotox inconclusive (no result: TrxR1 substrate, TrxR1 inh)
O=C(c1ccccc1)C(Nc1cccc([N+](=O)[O-])c1)c1ccccc1 (configuration not stated)	GLP-1R inv ag 7.94µM
CCN(CC)CCNC(=O)c1ccc(NC(=O)c2cn(-c3ccccc3)nc2-c2cccs2)cc1	GLP-1R inv ag inconclusive
COc1ccc(/C=C2/CCC(CN3CCOCC3)C2=O)cc1 (configuration not stated)	TrxR1 inh 1.6µM, GLP-1R inv ag 5.6µM, GLP1R cytotox 5µM
N#CCc1ccc(NC(=O)/C=C/c2ccc([N+](=O)[O-])o2)cc1	TrxR1 inh 16µM, GLP1R cytotox 4µM
CCC(NC(=O)OCc1ccccc1)C(=O)Oc1ccc2ccc(=O)oc2c1 (configuration not stated)	TrxR1 inh 50.1µM
Clc1ccccc1Cn1c(/C=C/c2ccco2)nc2ccccc21	TrxR1 inh 50.1µM, GLP-1R inv ag inconclusive
Cc1ccc(-n2c(=O)c3oc4ccccc4c3n(Cc3ccccc3)c2=O)cc1C	none (no result: GLP-1R agonist)
Clc1ccccc1-c1nc(Nc2ccccc2)nc2ccc(Br)cc12	GLP-1R inv ag 10µM (no result: IDH1 R132H inh, GLP-1R agonist)
Cc1ccc(NC(CC(=O)c2ccccc2)c2ccc(F)cc2)cc1 (configuration not stated)	none
CC(NC(=O)c1ccc(Cn2c(=O)c3cccn3c3cccnc32)cc1)c1ccccc1 (configuration not stated)	none (no result: GLP-1R agonist)
CC1=NN(C(=O)c2ccccc2Cl)C(O)(c2ccccc2)C1 (configuration not stated)	GLP-1R inv ag inconclusive
CCOC(=O)CSc1cc(C)c(C#N)c2nc3ccccc3n12	TrxR1 inh 1.1µM
CC(C)(C)c1cc(C(=O)NCCN2CCCC2)cc(C(C)(C)C)c1	GLP-1R inv ag 13µM
Nc1nonc1-n1nnc(C(=O)N/N=C/c2c(Cl)cccc2Cl)c1CSC1=NCCS1	none
COC1(OC)N=C(N)C2(C#N)C(c3ccc(F)cc3)C12C#N (configuration not stated)	none
O=C(CCC(=O)c1cccs1)OCC(=O)c1ccc(F)cc1	none
C[C@@H]1[C@H](c2ccccc2)OCCS(=O)(=O)N1Cc1ccc(Cl)cc1	none (no result: GLP-1R inv ag, IDH1 R132H inh, GLP1R cytotox, GLP-1R agonist)
COc1ccc(NC(=O)CC2Sc3ncnn3C2=O)cc1 (configuration not stated)	TrxR1 inh 1.6µM
Cc1ccc(C(=O)NC2(C(F)(F)F)NC(=O)N(c3ccc(Cl)cc3)C2=O)cc1 (configuration not stated)	GLP-1R inv ag 5.62µM
CCC(C)NC(=O)[C@H](CSCc1ccccc1)N1Cc2ccccc2C1=O (some centres not stated)	GLP-1R inv ag 11µM
